Experimental data taken from PubChem BioAssay.
Several values for one entry are separate records, joined by “and”; a condition that tells them apart may be missing. Equal values may be shown once. Activity calls are given as the source filed them.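 Rule for the calls, unless noted: active = inhibition at or above 50% relative to wild type and mutant plate controls; inactive = inhibition below 50%.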

What was measured:
[1] = inhibitors of TNFa-induced NFkB p65 translocation, primary screen, imaging, HUVEC, MLSMR starter and 10KST1 sets (AID 438;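 active = inhibition above 20% together with a positive visual image hit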;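 note: compound added about 3h40 before a 20 min TNFalpha stimulation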;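 for inhibition: signal is the nuclear over cytoplasmic p65 intensity ratio per well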); conditions: HUVEC TNFa-induced p65 nuclear translocation; cell count: measured here: nuclei count (cytotoxicity indicator), at 2.08 µM; inhibition: at 2 µM, stronger effect = higher value, 0% TNFa-plus-vehicle, 100% no-TNFa wells
[2] = inhibitors of mutant huntingtin aggregation, primary screen, imaging, exon1htt(103Q)mCFP cells, high-content imaging (AID 483;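 active = visual image review flags a hit and inhibition of aggregation exceeds 20%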;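 note: compound exposure lasted 3 days before fixation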;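 for nuclei count: percent of the per-plate median nuclei count of sample wells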); conditions: exon1htt(103Q)mCFP cell line, aggregate imaging, at 2 µM; inhibition of aggregation: stronger effect = higher value; nuclei count: measured here: cell count, toxicity
[3] = inhibitors of E-selectin induction by TNFa, primary screen, imaging, HUVEC, immunofluorescence, MLSMR starter and 10KST1 sets (AID 487;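 active = visually confirmed hit in the image check and inhibition above 20%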;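 for inhibition: signal is fraction of cell area covered by stained E-selectin grains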;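 for nuclei count: 100% = median nuclei count of all wells on the same plate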); conditions: HUVEC TNFalpha-induced E-selectin immunofluorescence imaging, at 2 µM; inhibition: stronger effect = higher value; nuclei count: measured here: cell number, toxicity
[4] = DUSP6 inhibitors restoring Erk phosphorylation by chemical complementation, primary imaging in DUSP6-transfected HeLa (AID 609;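 active = compounds giving at least 50% inhibition in the cell-based MKP-3 phosphatase rescue imaging test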;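 for inhibition: phospho-Erk level distribution per well compared with pooled transfected vehicle control wells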); conditions: HeLa MKP-3 transfected, phospho-Erk imaging KS statistic, at 10 µM, cells stimulated with TPA for 15 min
[5] = target: Dual specificity protein phosphatase 6 (Homo sapiens) (UniProt Q16828); experiment: as above; conditions: HeLa MKP-3 transfected, phospho-Erk imaging KS statistic; at 10 µM; stronger effect = higher value; cells stimulated with TPA for 15 min
Sequence of Dual specificity protein phosphatase 6 (Homo sapiens) (Q16828 whole entry, looked up): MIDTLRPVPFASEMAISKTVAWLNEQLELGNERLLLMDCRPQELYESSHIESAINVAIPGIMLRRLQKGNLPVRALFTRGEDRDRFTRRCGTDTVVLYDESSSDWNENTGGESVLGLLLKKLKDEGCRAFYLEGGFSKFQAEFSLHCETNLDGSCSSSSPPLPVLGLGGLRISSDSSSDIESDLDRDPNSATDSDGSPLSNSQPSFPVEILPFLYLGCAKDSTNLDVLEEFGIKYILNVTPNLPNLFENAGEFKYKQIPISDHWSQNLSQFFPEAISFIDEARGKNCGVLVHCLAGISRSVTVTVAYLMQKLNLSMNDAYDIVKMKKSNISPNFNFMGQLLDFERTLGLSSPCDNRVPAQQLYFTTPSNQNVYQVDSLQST

[6] = target: Voltage-gated potassium channel subunit beta-2 (Rattus norvegicus) (UniProt P62483); experiment: KvBeta enzyme negative modulators, primary screen, biochemical, NADPH fluorescence (AID 622;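 active = fluorescence slope higher than the sample average by over 3 SD, cut at about -0.22 in these data, passing the limit was not always enough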;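 note: slope of raw intensity against log time taken from 70 to 1610 s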); conditions: recombinant KvBeta, 4-cyanobenzaldehyde reduction, at 10 µM, stronger effect = higher value
Sequence of Voltage-gated potassium channel subunit beta-2 (Rattus norvegicus) (P62483 whole entry, looked up): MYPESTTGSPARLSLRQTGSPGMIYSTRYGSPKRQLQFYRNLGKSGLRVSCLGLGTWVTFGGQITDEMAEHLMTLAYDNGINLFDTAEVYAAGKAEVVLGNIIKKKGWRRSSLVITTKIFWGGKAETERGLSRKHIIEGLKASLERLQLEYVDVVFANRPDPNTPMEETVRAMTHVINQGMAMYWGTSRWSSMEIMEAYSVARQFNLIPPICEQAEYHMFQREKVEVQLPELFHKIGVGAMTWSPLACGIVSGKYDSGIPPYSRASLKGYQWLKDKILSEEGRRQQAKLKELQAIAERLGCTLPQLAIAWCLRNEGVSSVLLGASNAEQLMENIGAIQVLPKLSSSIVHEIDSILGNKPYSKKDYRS

[7] = target: Voltage-gated potassium channel subunit beta-2 (Rattus norvegicus) (UniProt P62483); experiment: KvBeta positive modulators, primary screen, biochemical, NADPH fluorescence (AID 623;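 active = NADPH fluorescence slope more negative than the mean of all samples by about 3 SD, 99.7% confidence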;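 note: fluorescence intensity change per second fitted from 20 to 320 s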); conditions: Recombinant KvBeta, NADPH fluorescence decrease slope, 10 min; at 10 µM; stronger effect = lower value
[8] = target: Alpha-2C adrenergic receptor (Homo sapiens) (UniProt P18825); experiment: modulators of alpha2C/GIRK thallium flux, primary screen, cell-based, HEK293 alpha2C/GIRK1/2 (AID 624;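 active = fluorescence slope after compound addition differing from the mean of all screened samples at 99.7% confidence, in either direction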;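 note: slope of fluorescence ratio to pre-addition baseline per second over 15 to 24 s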); conditions: thallium flux BTC fluorescence, at 10 µM, actives lie on both sides
Sequence of Alpha-2C adrenergic receptor (Homo sapiens) (P18825 whole entry, looked up): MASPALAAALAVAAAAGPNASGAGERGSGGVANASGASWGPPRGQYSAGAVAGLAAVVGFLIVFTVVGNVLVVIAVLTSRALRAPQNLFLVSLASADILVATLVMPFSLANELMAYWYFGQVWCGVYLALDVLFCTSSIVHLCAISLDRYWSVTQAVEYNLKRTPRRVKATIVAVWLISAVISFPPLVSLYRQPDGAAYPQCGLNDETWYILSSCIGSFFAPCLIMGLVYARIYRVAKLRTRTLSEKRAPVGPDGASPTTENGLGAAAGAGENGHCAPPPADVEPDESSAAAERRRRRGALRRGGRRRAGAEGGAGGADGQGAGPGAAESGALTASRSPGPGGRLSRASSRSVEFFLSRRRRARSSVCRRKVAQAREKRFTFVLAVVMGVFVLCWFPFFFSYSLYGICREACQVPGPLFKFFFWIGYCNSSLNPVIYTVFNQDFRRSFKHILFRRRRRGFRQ

[9] = inhibitors of larval lipid processing in zebrafish, primary screen, whole organism, PED6 fluorescence, gall bladder and intestine (AID 686;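 active = a full or partial loss of lipid-probe fluorescence in the fish gall bladder, intestine or both, judged by eye; inactive = no fluorescence loss, or compound toxic to the fish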;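 note: larvae 5 to 7 days old with five fish per well; signal comes from phospholipase A2 cleavage of quenched PED6 carried via bile; overnight exposure to compound and PED6 before scoring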); conditions: Zebrafish larvae PED6 lipid processing, fluorescence scoring; screened at 20 µM (by protocol)
[10] = inhibitors of Chlamydomonas gravitaxis, primary screen, whole organism, Chlamydomonas reinhardtii, WT vs cilia-less mutant, absorbance, 96-well (AID 463189); conditions: OD600 absorbance, 2 days, at 10 µM, stronger effect = higher value;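 note: 0% = wild type cc124 cells in DMSO and 100% = ciliumless bld1 mutant cells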
[11] = inhibitors of Sendai virus-induced IRF3 signaling, primary screen, TLR/RLR signaling modifier project, cell-based, Sendai virus stimulus, luciferase, 10K MLSCN set (AID 602276;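 active = inhibition at or above 50% at 10 µM; inactive = inhibition below 50%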;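 note: firefly luciferase from ISG56 promoter only with Renilla not read in this screen; 0% = Sendai virus plus DMSO and 100% = medium plus DMSO without virus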); conditions: HEK293 RL24 IRF3 luciferase reporter, at 10 µM, stronger effect = higher value
[12] = inhibitors of poly I:C-induced TLR3 signaling, primary screen, cell-based, poly I:C stimulus, luciferase, 10K MLSCN set (AID 602277;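 active = inhibition of the reporter signal at or above 50%; inactive = inhibition below 50%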); conditions: HEK293-TLR3 RL24 IRF3 luciferase reporter, at 10 µM, stronger effect = higher value
[13] = measured here: cell density z-score
[14] = measured here: nuclear c-Myc green intensity z-score
[15] = measured here: nuclear pErk red intensity z-score, stronger effect = higher value

SMILES | cell count [1] | inhibition [1] | inhibition of aggregation [2] | nuclei count [2] | inhibition [3] | nuclei count [3] | z-score [4, 13] | z-score [4, 14] | z-score [4, 15] | inhibition [5] | fluorescence slope [6] | NADPH fluorescence slope [7] | slope [8] | outcome [9] | inhibition [10] | inhibition [11] | inhibition [12]
CCCCC1C(=O)N(c2ccccc2)N(c2ccccc2)C1=O | 638 | 4.6% (inactive) | -5.9% (inactive) | 96.9% | -26.6% (inactive) | 109% | 1.68 | -0.325 | -0.291 | 8% (inactive) | -0.483 (inactive) | -4.2e-05 (inactive) | 0.00446 (inactive) | inactive | 5.13% (inactive) and -8.61% (inactive) | 19.9% (inactive) | 41.2% (inactive)
CC(C)N=c1cc2n(-c3ccc(Cl)cc3)c3ccccc3nc-2cc1Nc1ccc(Cl)cc1 | 636 | -2.8% (inactive) | -9.9% (inactive) | 102% | -163% (inactive) | 126% | -0.698 | -0.296 | 0.758 | -0.493% (inactive) | -0.535 (inactive) | -1.6e-05 (inactive) | 0.00125 (inactive) | active; weak signal in gallbladder and intestine | 157% (active) | -7.35% (inactive) | 33.1% (inactive)
c1ccc2c(CC3=NCCN3)cccc2c1 | 547 | -0.9% (inactive) | -4.4% (inactive) | 90.2% | -43.3% (inactive) | 118% | -0.259 | -0.0766 | 1 | 9.37% (inactive) | -0.503 (inactive) | -6.8e-05 (inactive) | 0.00554 (inactive) | inactive | -6.08% (inactive) | 12.4% (inactive) | 36.7% (inactive)
CC1(C)Cc2c(sc3c2C2=NCCN2C=N3)CS1 | 632 | -2.6% (inactive) | -1.3% (inactive) | 109% | -26.4% (inactive) | 138% | 1.38 | 0.227 | -1.08 | 11.3% (inactive) | -0.487 (inactive) | -0.000119 (inactive) | 0.00445 (inactive) | inactive | -8.31% (inactive) | 0.61% (inactive) | 4.84% (inactive)
CC(=O)OCC(=O)[C@@]1(O)CC[C@H]2[C@@H]3CCC4=CC(=O)C=C[C@]4(C)[C@@]3(Cl)[C@@H](Cl)C[C@@]21C | 574 | -7.2% (inactive) | -27.9% (inactive) | 64.3% | -50.9% (inactive) | 118% | 0.892 | 0.179 | 0.325 | 11.3% (inactive) | -0.484 (inactive) | -5.1e-05 (inactive) | 0.00396 (inactive) | inactive | 18.7% (inactive) | 5.49% (inactive) | 38.2% (inactive)
CN(C)CCOc1ccccc1Cc1ccccc1 | 539 | 5.9% (inactive) | -17.6% (inactive) | 92.7% | -66.7% (inactive) | 118% | -0.59 | 1.74 | -0.949 | 10.2% (inactive) | -0.506 (inactive) | 2.6e-05 (inactive) | 0.00455 (inactive) | inactive | 147% (active) | 17.7% (inactive) | 43% (inactive)
COc1cccc(Cn2c(OCC3CCCO3)nc3c2c(=O)n(C)c(=O)n3C)c1 (stereo not given) | 411 | -13.3% (inactive) | 1.3% (inactive) | 104% | -83.9% (inactive) | 153% | -0.111 | 0.171 | 0.516 | -7.28% (inactive) | -0.377 (inactive) | -2.5e-05 (inactive) | 0.00528 (inactive) | inactive | 0.777% (inactive) | 17.3% (inactive) | 17.8% (inactive)
CCOc1ccc(CSC(CC(=O)O)C(=O)O)cc1 (stereo not given) | 670 | -12.9% (inactive) | 18.1% (inactive) | 98.8% | -17.6% (inactive) | 137% | -0.325 | -0.101 | 1.94 | -6.86% (inactive) | -0.356 (inactive) | -2.7e-05 (inactive) | 0.00455 (inactive) | inactive | 2.66% (inactive) | 13.1% (inactive) | 29.3% (inactive)
Nc1nc(N)c2nc(-c3ccccc3)c(N)nc2n1 | 640 | -0.8% (inactive) | -9.9% (inactive) | 107% | -64.7% (inactive) | 133% | -0.982 | -0.143 | 2.15 | -11.9% (inactive) | -0.0137 (active) | -1.2e-05 (inactive) | 0.00479 (inactive) | inactive | 4.85% (inactive) and -8.55% (inactive) | 12.2% (inactive) | 34.5% (inactive)
COc1ccc(-c2nnc3sc(-c4c(OC)cccc4OC)nn23)cc1 | 498 | -7.5% (inactive) | 26.2% (inactive) | 28.4% | -176% (inactive) | 131% | -0.466 | -2.13 | -0.0898 | -6.06% (inactive) | -0.435 (inactive) | -0.000139 (inactive) | 0.00691 (inactive) | inactive | 14.7% (inactive) | 11.7% (inactive) | 13% (inactive)
COc1ccc2c(c1)c(CC(=O)OCC(=O)O)c(C)n2C(=O)c1ccc(Cl)cc1 | 609 | -4% (inactive) | -25.2% (inactive) | 89.1% | -34.9% (inactive) | 111% | -0.113 | 0.548 | -0.549 | 17.3% (inactive) | -0.451 (inactive) | -3.8e-05 (inactive) | 0.00555 (inactive) | inactive | 14.4% (inactive) | 11.9% (inactive) | 36.9% (inactive)
COc1ccc(C2/C(=C(/O)c3ccc(OC(C)C)cc3)C(=O)C(=O)N2CCCN2CCOCC2)cc1 (stereo not given) | 466 | 4.1% (inactive) | -2.7% (inactive) | 102% | -19.1% (inactive) | 134% | -0.477 | 0.263 | 0.227 | -11.9% (inactive) | -0.319 (inactive) | -2e-05 (inactive) | 0.00508 (inactive) | inactive | -1.04% (inactive) | 9.78% (inactive) | 13.7% (inactive)
COc1ccccc1NC(=O)C1=C(C)NC(SCC(=O)c2ccc(C)cc2)=C(C#N)C1c1ccco1 (stereo not given) | 529 | -0.5% (inactive) | 9.6% (inactive) | 99.4% | 6.5% (inactive) | 114% | 0.647 | -0.415 | 1.41 | -2.07% (inactive) | -0.481 (inactive) | -7.1e-05 (inactive) | 0.00753 (inactive) | inactive | 36.3% (inactive) | -17.3% (inactive) | -56.3% (inactive)
COc1cccc(OC)c1C(=O)N1CCN(S(=O)(=O)c2ccc(C)cc2)CC1 | 565 | -7.5% (inactive) | 12.9% (inactive) | 104% | -232% (inactive) | 135% | -0.228 | -1.25 | 0.112 | 5.57% (inactive) | -0.382 (inactive) | 1.3e-06 (inactive) | 0.0062 (inactive) | inactive | -1.26% (inactive) | 5.77% (inactive) | 18% (inactive)
Cc1ccc(S(=O)(=O)NCC(=O)OCN2C(=O)c3ccccc3C2=O)cc1 | 416 | -4.7% (inactive) | -19.8% (inactive) | 85.7% | -23.1% (inactive) | 93.4% | -0.341 | -0.796 | 0.197 | 7.93% (inactive) | -0.574 (inactive) | 4e-05 (inactive) | 0.00572 (inactive) | inactive | 45.3% (inactive) | 11.3% (inactive) | -3.4% (inactive)
CCN(CC)S(=O)(=O)c1cccc2c(N(C)C)cccc12 | 503 | -2.1% (inactive) | 14.8% (inactive) | 95.3% | -84.9% (inactive) | 128% | 0.324 | -0.162 | 1.65 | 0.671% (inactive) | -0.177 (active) | -1.3e-05 (inactive) | 0.00311 (inactive) | inactive | 25.1% (inactive) | -4.35% (inactive) | -4.09% (inactive)
CN(C)c1nc(N(C)C)nc(N(C)C)n1 | 680 | -4.1% (inactive) | 1.6% (inactive) | 109% | -118% (inactive) | 129% | 1.31 | -0.357 | -1.49 | 11.3% (inactive) | -0.459 (inactive) | 2.8e-05 (inactive) | 0.0048 (inactive) | inactive | 4.91% (inactive) and -7.01% (inactive) | 14.2% (inactive) | 32.5% (inactive)
CC(C)C1Cc2c(C#N)c(N)sc(=S)c2CO1 (stereo not given) | 487 | 4.7% (inactive) | 2.2% (inactive) | 102% | -98.3% (inactive) | 146% | 1.33 | -0.895 | 0.775 | 14% (inactive) | -0.291 (inactive) | 1.2e-05 (inactive) | 0.0021 (inactive) | inactive | 27.2% (inactive) | -3.04% (inactive) | 12.1% (inactive)
COc1ccc2c(c1OC)C(=O)O[C@@H]2[C@H]1c2c(cc3c(c2OC)OCO3)CCN1C | 567 | 1.8% (inactive) | 0.2% (inactive) | 97.2% | -22.4% (inactive) | 112% | 0.15 | -0.163 | -0.0552 | 23.4% (inactive) | -0.46 (inactive) | -6.4e-05 (inactive) | 0.00541 (inactive) | inactive | -5.91% (inactive) and 3.65% (inactive) | 0.328% (inactive) | 32.2% (inactive)
CCCCN1C[C@H](O)[C@@H](O)[C@H](O)[C@H]1CO | 594 | -9.5% (inactive) | -4.6% (inactive) | 109% | -34.3% (inactive) | 129% | 0.947 | -0.313 | 0.0804 | 15.3% (inactive) | -0.473 (inactive) | 1.5e-05 (inactive) | 0.00474 (inactive) | inactive | 22.3% (inactive) | 14% (inactive) | 19.6% (inactive)
